aSyn 5UTR act: Activators via SNCA 5'UTR binding, MLPCN | alpha-synuclein 5'UTR reporter, activators screen | actives 7.1% (n = 300,000) | activity score, % (tested at 7.5 µM), hits read low | AID 1814, 2009; in the data active = activity score below about -60%
* hit, by the source's call. A selection follows.

SMILES	aSyn 5UTR act
C=CCn1c(=O)c(C(=O)Nc2ccc(C)cc2)c(O)c2ccccc21	-76*
CCOc1ccc(N(CC(=O)Nc2ccccc2OC)S(=O)(=O)c2ccccc2)cc1	123
Cc1ccc2nc3ccc(N4CCCCCCC4)nn3c(=O)c2c1	-150*
Cc1ccc(-c2nc(Nc3cccc(C)c3)sc2CC(=O)O)cc1	-143*
O=C(NCc1ccco1)c1noc2c1CCCCC2	-77*
Cc1ccc(NCCC(=O)c2cccs2)cc1C	-187*
Cc1cc(OCc2cc(C(=O)N(C)C3CCOC3)no2)cc(C)c1Cl (stereo not given)	-107*
Cc1nn(-c2ccccc2)c(C)c1C(=O)OCC(=O)N(C)C1CCS(=O)(=O)C1 (stereo not given)	-90*
N/C(=N\OC(=O)COc1ccc2ccccc2c1Br)c1ccncc1	-92*
O=C(NC(=S)NCc1nc2ccccc2[nH]1)c1ccc(F)cc1	-119*
N=c1c2ccccc2nnn1-c1ccc(C(F)(F)F)cc1	-147*
CC(C)(C)c1ccc(-c2csc(NNC3=NCCCCC3)n2)cc1	-78*
Cc1cccc(C)c1Nc1nnc(SCc2nc3ccccc3s2)s1	-85*
COc1ccc(C(=O)Nc2ccc3c(c2)OCCO3)cc1[N+](=O)[O-]	-94*
CN(C)/C=C/C(=O)c1ccc(-n2cccc2)cc1	-88*
COc1ccc(N2CCN(c3cnc4ccccc4n3)CC2)cc1	-101*
COc1ccc(C(=O)NC2=NCCS2)cc1	-91*
COc1ccccc1C(=O)NNC(=O)c1ccccc1	-74*
c1ccc(-c2nnc(-c3ccccn3)nc2NC2CCCCC2)cc1	101
O=c1sc(/C=N/Nc2ccccc2)c(Cl)n1Cc1ccccc1	-84*
CCSc1nnc(-c2ccc(OC)cc2)o1	-186*
COC(=O)C1=C(C)N(Cc2ccccc2)C(=NCc2cccc(C(F)(F)F)c2)N[C@H]1c1cccc(F)c1	57
CC(=O)c1c(C)[nH]c(C(=O)Nc2nccs2)c1C	-135*
CCc1nnc(NC(=O)c2ccc3c(c2)C(=O)N(C(C)(C)C)C3=O)s1	-145*
COc1ccc2oc(-c3ccco3)cc(=O)c2c1	-129*
SMILES	aSyn 5UTR act
COc1ccc(N(CC(=O)Nc2cc(Cl)ccc2C)S(=O)(=O)c2c(C)noc2C)cc1	78
Cc1ccn2c(CN3CCOCC3)c(-c3ccccc3)nc2c1	-126*
Cc1ccc(O)c(-c2cc(-c3cccc(F)c3)n[nH]2)c1	-96*
c1ccc(-c2cc3nccc(-c4ccccn4)n3n2)cc1	-196*
O=C(/C=C/Nc1ccccc1C(F)(F)F)c1ccco1	-321*
Nc1ccc2nc(CCc3ccccc3)[nH]c2c1	-68*
O=C(Nc1ccc(NC(=O)c2cccs2)c(Cl)c1)c1ccco1	-123*
O=C1CCCN1CCC(=O)N1CCCC(CO)(Cc2ccccc2)C1 (stereo not given)	-98*
CCOCCCn1c(SCc2nc3ccccc3s2)nc2ccccc2c1=O	-78*
Cc1ccc(-c2csc(N=C(N)N)n2)c(C)c1	-94*
O=C(/C=C/c1ccccc1)c1ccccc1	-105*
CC1CCCCN1S(=O)(=O)c1ccc(C(=O)Nc2sccc2C(N)=O)cc1 (stereo not given)	-106*
CC1CC(C)CN(c2ncnc3c2cnn3-c2ccc(Cl)cc2)C1 (stereo not given)	-99*
CCc1nnc(NC(=O)c2cccc(NC(=O)C(C)C)c2)s1	-81*
Cc1occc1C(=O)N=Nc1c(O)[nH]c2ccc(Br)cc12	-237*
CCOc1cccc(C(=O)Nc2cccc(C(C)=O)c2)c1	-151*
CC(=O)Cn1cnc2c(cnn2-c2ccc(C)c(C)c2)c1=O	-106*
COc1ccc2oc(=O)c(C(=O)N3CCN(c4ccccc4C)CC3)cc2c1	-157*
Cc1ccc(/C(N)=N/OC(=O)CCc2ccccc2)cc1	-129*
Cc1ccc(Nc2ncnc(-n3cccc3)n2)cc1Cl	-125*
COc1cc2c(cc1OC)CN(c1ccc(F)cc1[N+](=O)[O-])CC2	-79*
Cc1ccc(NC(=O)NCc2c(C)nn(C)c2C)cc1Cl	-157*
O=C(COC(=O)c1cccc(O)c1)c1ccccc1	-69*
Cc1ccc(OCc2ccc(C(=O)Nc3nc4ccccc4n3Cc3ccccc3)o2)c([N+](=O)[O-])c1	61
COc1ccccc1/C=C/C(=O)Nc1ccc2c(c1)OCCO2	-145*
SMILES	aSyn 5UTR act
CC(=O)N(C)C1=C(N2CCOCC2)C(=O)c2ccccc2C1=O	76
COc1cc(/C=N/n2cnnc2)ccc1OCc1ccc(C)cc1	-100*
COc1cc(/C(C)=N/Nc2ccc(C(=O)O)cc2)cc(OC)c1OC	-101*
NNC(=O)c1ccc2nc(-c3ccc(Br)cc3)cn2c1	-154*
O=[N+]([O-])c1cc(-c2cnc3ccccc3n2)ccc1Oc1ccc(F)cc1	-150*
CCOC(=O)N1CCN(/C=C(\C#N)c2nc3ccccc3s2)CC1	-94*
CCn1cnc2cc(NCc3ccc(C)cc3)ccc21	-128*
CC(C)CCNc1nnnc2c1sc1nc(N3CCOCC3)c3c(c12)CC(C)(C)SC3	60
N#C/C(=C\c1ccccc1[N+](=O)[O-])c1nc(C2CC2)cs1	-264*
O=C1N/C(=C/c2ccc(Br)s2)C(=O)N1c1ccccc1	-81*
Cc1ccccc1CSCC(=O)Nc1ccccc1F	-79*
O=C(Cc1ccc(Cl)cc1)NCc1ccccc1Cl	-66*
Cc1ccc(O)c(NC(=S)NC(=O)c2ccccc2Cl)c1	-120*
COCCCC1CCN(C(=O)C2CCC(=O)N(CCc3ccccc3)C2)CC1 (stereo not given)	-74*
Clc1ccccc1-c1nc2ccccc2[nH]1	-113*
CCOC(=O)CC1COCCN1C(=O)c1ccc2oc(Cc3ccccc3)nc2c1 (stereo not given)	-132*
Cc1ccc(OC(=O)COc2ccccc2)c(-n2nc3ccccc3n2)c1	-178*
Cn1ccnc1Sc1ccc(/C=N/NC(=O)c2ccccc2O)cc1[N+](=O)[O-]	-62*
COc1ccc(OC(=O)c2cnn(-c3ccccc3)c2C)cc1	-222*
CN(C)c1nc(F)c(F)c(S(=O)(=O)c2ccccc2)c1F	-94*
CCOc1ccc2nc(N3CCCC(C(=O)NCCCN4CCCCC4)C3)sc2c1 (stereo not given)	-86*
Cc1cc(C(=O)COC(=O)c2ccc[nH]c2=O)c(C)n1C	-68*
CCC(=O)Nc1nc(-c2ccc3c(c2)CC(C)N3S(C)(=O)=O)cs1 (stereo not given)	-70*
Cc1ccc(N(C)C(=O)c2ccc3c(Cl)c4c(nc3c2)CCC4)cc1C	-136*
Cc1cc(=O)oc2cc(OCc3ccccc3)ccc12	-130*
SMILES	aSyn 5UTR act
COc1ccc2cc(C#N)c(SCC(=O)NNC(=O)Cc3ccccc3)nc2c1	-78*
O=C(N/N=C/c1ccc(OC(=O)c2cccs2)cc1)c1ccccn1	-98*
CC1=NN(c2ccc(C)cc2)C(=O)/C1=C\c1ccc(Br)s1	-66*
COc1ccc(CN(C(=O)c2cc3ccccc3oc2=O)C2CCCCC2)cc1OC	-65*
CCCn1c(=O)c2ccccc2n2c(SCc3nc4ccccc4s3)nnc12	-160*
O=c1[nH]c(=O)n([C@H]2C[C@H](O)[C@@H](CO)O2)cc1F	80
Cn1c2ccccc2c(=O)c2ccc(-c3ccc4c(c3)OCO4)cc21	-145*
COc1ccc2nc(NC(=O)c3ccc4ncsc4c3)sc2c1	-134*
Cc1occc1C(=O)N/N=C/c1ccccc1[N+](=O)[O-]	-121*
C=CCn1cccc(C(=O)Nc2ccc(C)c(Cl)c2)c1=O	-140*
Cc1ccsc1/C=N/N=C/c1sccc1C	-181*
CCCN1C(=O)/C(=C2\SC(N3CCCCC3)=NC2=O)c2ccccc21	-159*
CCC(=O)Nc1cccc(NC(=S)NC(=O)c2ccc(Cl)cc2)c1	-151*
CCOc1ccc(-c2cc(C(=O)N3CCC(C)CC3)c3ccccc3n2)cc1	-128*
Brc1ccc2nc(-c3cccs3)c(NCC3CCCO3)n2c1 (stereo not given)	-175*
COc1ccc(CCNC(=O)c2cc(COc3c(C)cccc3C)on2)c(OC)c1	-91*

Source: PubChem (Broad Institute)
